Laboratory results: the supplement of paper PMC8699584
± gives the standard deviation of the averaged measurements.

What was measured:
Molm13 = experiment: cell viability relative to DMSO control (bortezomib = 0%); higher = less growth inhibition; details: 10 nM; 72 h
In short: (§1)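 Using 384-well plates, a set of 679 approved and investigational compounds was tested once at 10 nM against acute myeloid leukemia cells (1000 cells per well in 50 µL) over 72 h, with the whole screen done in duplicate. Viability readout relied on CellTiter-Glo luminescence measured on an EnVision reader. For each plate, linear regression mapped values between positive-control-treated cells at 0% and DMSO-treated cells at 100%.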

Mv4-11 = experiment: as above; details: 10 nM; 72 h
In short: as §1

SMILES	cell viability (Molm13) [%]	cell viability (Mv4-11) [%]
COc1cc(N2CCN(C)CC2)ccc1Nc1nccc(-c2cn(C)c3cnccc23)n1	118 ± 3.1	117 ± 7
Cc1c(C)c2c(c(C)c1O)CC[C@@](C)(CCC[C@H](C)CCC[C@H](C)CCCC(C)C)O2 [Vitamin E]	93.3 ± 1.1	107 ± 16
O=C(O)c1ccc(Nc2ncc3c(n2)-c2ccc(Cl)cc2C(c2c(F)cccc2F)=NC3)cc1	107 ± 1.3	107 ± 3.6
CO[C@@H]1[C@H](N(C)C(=O)c2ccccc2)C[C@H]2O[C@]1(C)n1c3ccccc3c3c4c(c5c6ccccc6n2c5c31)C(=O)NC4	76.2 ± 3	87.82 ± 0.66
CC(C)N(CCC(=O)c1ccc2ccccc2c1)Cc1ccccc1	96.8 ± 7	111 ± 1.4
Cn1sc(=O)n(Cc2ccccc2)c1=O	90.9 ± 6.1	108 ± 21
CNS(=O)(=O)C[C@H]1CC[C@H](N(C)c2[nH]cnc3nccc2-3)CC1 [Oclacitinib]	96.5 ± 22	107 ± 18
COCCN1CCN(Cc2ccc(-c3n[nH]c4c3C(=O)c3c(NC(=O)NN5CCOCC5)cccc3-4)cc2)CC1	70.99 ± 0.17	55.6 ± 8.7
CC[C@@H]1C(=O)N(C)c2cnc(Nc3ccc(C(=O)N[C@H]4CC[C@H](N5CCN(CC6CC6)CC5)CC4)cc3OC)nc2N1C(C)C [Volasertib (BI 6727)]	104.1 ± 0.8	117 ± 15
